Test [1] can be described thus: Quantitative highthroughput screen to assess conditional lethalithy of NOMO1 cells grown in RPMI1640 with untreated serum (RPMI+s) (AID 1963876). Also: nearly all actives have a fitted effect of over 35% in size. Also: potency is read from the fitted curve at half-maximal effect.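 As to viability: 100% = DMSO wells and 0% = empty wells without cells.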 Put shortly:
(§1)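 Each medium arm—HPLM with 10% dialyzed FBS, or RPMI1640 with 5 mM glucose and 10% untreated or dialyzed FBS—was screened against an 11-point, 3-fold compound titration for 48 h at 37 °C, with CellTiter-Glo luminescence as endpoint.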

Test [2] can be described thus: Quantitative highthroughput screen to assess conditional lethalithy of NOMO1 cells grown in RPMI1640 with dialyzed fetal bovine serum (RPMI+ds) (AID 1963877). Also: nearly all actives have a fitted effect of over 30% in size. Also: potency is read from the fitted curve at half-maximal effect.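 As to viability: series mostly up to about 46 µM; 100% = DMSO control wells and 0% = empty wells.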 Put shortly: as §1
Test [3] in a line: Quantitative highthroughput screen to assess conditional lethalithy of P12 Ichikawa cells grown in RPMI1640 with dialyzed fetal bovine serum (RPMI+ds) (AID 1963880). Also: nearly all actives have a fitted effect of over 35% in size. Also: potency is read from the fitted curve at half-maximal effect.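 As to viability: 100% = DMSO wells and 0% = empty wells on each plate.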 The settings on record: Potency: P12-Ichikawa viability. Put shortly:
as §1

Test [4] in a line: Quantitative highthroughput screen to assess conditional lethalithy of SEM cells grown in RPMI1640 with unreated serum (RPMI+s) (AID 1963883). Also: nearly all actives have a fitted effect of over 35% in size. Also: potency is read from the fitted curve at half-maximal effect.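 As to viability: 100% = DMSO wells and 0% = empty wells without cells.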 Put shortly:
as §1

Test [5] in a line: Cellular viability qHTS for adrenocortical cancer (ACC) cell line SW-13 (AID 1963989). Also: nearly all actives have a fitted effect of over 65% in size. Also: potency is read from the fitted curve at half-maximal effect.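 As to activity (max response): cells grown in serum-free medium with ITS supplement; % is scaled to controls: 0 for no effect and ±100 for the full control effect.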 The settings on record: SW-13 ACC cells viability, CellTiter-Glo, 48 h; activity (max response): stronger effect = lower value. Put shortly: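 IC50 and maximal-response values come from four-parameter logistic fits of titration data. SW-13 cells in serum-free medium received compounds (up to 46 uM final) for 48 h before CellTiter-Glo luminescence.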
(qHTS replaces the single test concentration by a dilution series.)

A short description of test [6]: Cellular viability qHTS for adrenocortical cancer (ACC) cell line NCI-H295R (AID 1963990). Also: nearly all actives have a fitted effect of over 60% in size. Also: potency is read from the fitted curve at half-maximal effect. In a few lines: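 Adrenocortical carcinoma cells, suspended at 300 000 cells/mL in serum-free DMEM plus ITS, rested overnight before pin transfer of compound. After two days' incubation, ATP-dependent luminescence was recorded and curve-fitted.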
A short description of test [7]: Quantitative highthroughput screen to assess conditional lethalithy of P12 Ichikawa cells grown in RPMI1640 with untreated serum (RPMI+s) (AID 1963881). Also: nearly all actives have a fitted effect of over 35% in size. Also: potency is read from the fitted curve at half-maximal effect.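 As to viability: series mostly up to about 46 µM; 100% = DMSO wells and 0% = empty wells without cells.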 The conditions noted are these: Potency: viability. Put shortly:
as §1

The nature of test [8]: Quantitative highthroughput screen to assess conditional lethalithy of SEM cells grown in RPMI1640 with dialyzed fetal bovine serum (RPMI+ds) (AID 1963884). Also: nearly all actives have a fitted effect of over 35% in size. Also: potency is read from the fitted curve at half-maximal effect.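 As to viability: series mostly up to about 46 µM; 100% = DMSO control wells and 0% = empty wells without cells.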 Put shortly:
as §1

Test [9] in a line: Quantitative highthroughput screen to assess conditional lethalithy of P12 Ichikawa cells grown in Human Plasma-Like Medium with dialyzed fetal bovine serum (HPLM+ds) (AID 1963879). Also: nearly all actives have a fitted effect of over 35% in size. Also: potency is read from the fitted curve at half-maximal effect. As to viability: series mostly up to about 46 µM. The conditions noted are these: Potency: viability. Put shortly:
as §1

The nature of test [10]: Quantitative highthroughput screen to assess conditional lethalithy of SEM cells grown in Human Plasma-Like Medium with dialyzed fetal bovine serum (HPLM+ds) (AID 1963882). Also: nearly all actives have a fitted effect of over 35% in size. Also: potency is read from the fitted curve at half-maximal effect. As to viability: series mostly up to about 46 µM. Put shortly: as §1
Test [11] in a line: Quantitative highthroughput screen to assess conditional lethalithy of NOMO1 cells grown in Human Plasma-Like Medium with dialyzed fetal bovine serum (HPLM+ds) (AID 1963878). In a few lines:
as §1

Structures are written as SMILES. Where “and” joins values, the source holds several entries; their conditions need not be identical. Equal values may be shown once. Records with an inconclusive call do not appear. A number with no mark means an inactive call. Calls of active or inactive are those of the source. Calls follow the shape of the dose curve; as a rule, active = well fitted curve in the direction sought with a large enough effect; inconclusive = small, poorly fitted or top-dose-only effect, or another doubt; inactive = no such curve, though single readings can be large; an effect the other way counts as inactive or inconclusive.

Turning to `COc1ccc(-c2c(-c3ccc(O)cc3O)n[nH]c2C)cc1`, the Potency entry in test [1], in [2], in [3] and in test [6] was “inactive” in each case. In test [4], the Potency was 19.1 µM (active). Besides, the activity (max response) in test [5] is -14.3%.
For `CC(=O)NCCC(=O)N[C@@H](CCC(N)=O)C(=O)N[C@@H](CO)C(=O)N[C@@H](CCC(N)=O)C(=O)N[C@@H](CCC(N)=O)C(=O)N[C@H](C(=O)N[C@@H](Cc1ccccc1)C(=O)N[C@]1(C)CCCCCCC=CCCC[C@@](C)(C(=O)N[C@@H](CCC(N)=O)C(=O)N[C@@H](CC(N)=O)C(N)=O)NC(=O)[C@H](CC(C)C)NC(=O)[C@H](CC(C)C)NC(=O)[C@@H](CCCNC(=N)N)NC(=O)[C@H](Cc2c[nH]c3ccccc23)NC(=O)[C@H](CC(C)C)NC(=O)[C@H](CC(N)=O)NC1=O)[C@H](C)O`, the Potency result in test [1], in test [2], in [3] and in [7] was “inactive” throughout. In addition, the figures for the Potency in [4], in test [8] and in test [5] were 0.833 µM (active), 2.64 µM (active) and 28.2 µM (active), respectively.
As to `Cc1[nH]c(C=C2C(=O)Nc3ccc(S(=O)(=O)Cc4c(Cl)cccc4Cl)cc32)c(C)c1C(=O)N1CCC[C@H]1CN1CCCC1`, the Potency result in test [1], in [2], in [9] and in test [7] was “inactive” in each case. The Potency in test [10] was 2.35 µM (active).
For the molecule `O=C(C=Cc1ccc(O)cc1)c1ccc(O)cc1O`, the Potency entry in test [1] and in [2] was “inactive” each time. Also, the Potency in [3] was 13.2 µM (active); in test [7], 16.6 µM (active); in test [4], 18.7 µM (active).
As for `O=C1CN2Cc3c(ccc(Cl)c3Cl)N=C2N1`, the Potency entry in [1], in [2], in test [10] and in test [6] was “inactive” throughout. Moreover, in test [5], the activity (max response) is 2.15%.
Turning to `COc1ccc(C(C)=O)c(O)c1`, the results for the Potency in test [1], in test [2] and in [7] were 2.64 µM (active), 2.96 µM (active) and 8.33 µM (active), respectively. For the same molecule, the Potency result in test [10], in test [4] and in test [8] was “inactive” in each case.
Take `CC1(C)[C@H](O[C@H]2O[C@H](C(=O)O)[C@@H](O)[C@H](O)[C@H]2O[C@@H]2O[C@H](C(=O)O)[C@@H](O)[C@H](O)[C@H]2O)CC[C@@]2(C)[C@H]1CC[C@]1(C)[C@H]2C(=O)C=C2[C@H]3C[C@@](C)(C(=O)O)CC[C@]3(C)CC[C@]21C`: the Potency entry in test [1], in test [2], in test [9], in test [3], in [10] and in test [4] was “inactive” in each case. Besides, in [8], the Potency result is “inactive”.
For the molecule `COC1CCC(N(C(=O)C2CCC(C)CC2)c2cc(C3=CCCCC3)sc2C(=O)O)CC1` (stereo unspecified), the Potency entry in [1], in test [2] and in test [6] was “inactive” throughout. For the same molecule, the values for the Potency in [9] and in test [3] were 18.7 µM (active) and 14.8 µM (active), respectively. Further, in test [5], the activity (max response) is 0.0132%.
Take `Cc1coc2c1C(=O)C(=O)c1c-2ccc2c(C)cccc12`: the Potency result in test [1], in test [2], in test [3], in [7] and in test [10] was “inactive” each time.
Take `CC(=O)Oc1ccccc1C(=O)Nc1ncc([N+](=O)[O-])s1`: the Potency result in test [1], in [2], in test [7], in test [4], in [8] and in test [6] was “inactive” each time. Besides, the activity (max response) in test [5] was 7.32% and 2.04%.
For `COc1ccc(-c2oc3c(CC=C(C)C)c(OC4O[C@H](CO)[C@@H](O)[C@H](O)[C@@H]4O)cc(O)c3c(=O)c2OC2O[C@@H](C)[C@H](O)[C@@H](O)[C@@H]2O)cc1` (stereo partly specified), the Potency entry in test [1], in test [2] and in test [3] was “inactive” throughout. The Potency in test [10] is 18.7 µM (active); in [4], 13.2 µM (active); in test [8] it was 18.7 µM (active).
Take `CC(=O)O[C@]1(C(C)=O)CC[C@H]2[C@@H]3C=C(C)C4=CC(=O)CC[C@]4(C)[C@@H]3CC[C@@]21C`: the Potency entry in test [1], in test [11], in test [9], in test [3], in test [7] and in [10] was “inactive” in each case. The Potency entry in test [4] was “inactive”.
`O=S(=O)(NCCNCC=Cc1ccc(Br)cc1)c1cccc2cnccc12`: the Potency result in test [1], in [2] and in [3] was “inactive” throughout.
Take `Nc1nc2ccc(OC(F)(F)F)cc2s1`: the Potency entry in test [1], in test [2] and in [10] was “inactive” each time. Moreover, the Potency in test [6] is 20 µM (active).
Regarding `CCCCOCCOc1nc(-c2ccc(C(=O)O)c(F)c2)sc1C`, the Potency entry in test [1], in test [2], in test [7], in test [10], in test [4] and in [8] was “inactive” each time. Moreover, the activity (max response) in test [5] was -9.17%.
With `COc1cc(N2CCC(C(N)=O)CC2)ccc1Nc1nc(N)c(Cl)c(Nc2ccccc2S(=O)(=O)C(C)C)n1`, the Potency in test [1] is 20.9 µM (active); in [2] it was 16.6 µM (active); in test [9] it was 23.5 µM (active); in [7], 18.7 µM (active); in [10], 8.33 µM (active); in test [4], 4.18 µM (active). Further, the Potency in [8] was 9.35 µM (active).
With `O=C(O)c1cccnc1Nc1cccc(C(F)(F)F)c1`, the Potency entry in [1], in test [11], in [9], in test [3], in [7] and in [10] was “inactive” throughout.
Take `O=c1oc2cc(O)ccc2s1`: the Potency entry in test [1], in test [2], in test [9], in test [3] and in [6] was “inactive” throughout.
Consider `C=CC(=O)Nc1cccc(Nc2nc(NC3CCC(N(C)C)CC3)nc3c2ncn3C(C)C)c1` (stereo unspecified), for which the Potency in [1] was 2.96 µM (active); in test [2], 2.35 µM (active); in test [9], 3.32 µM (active); in [3], 4.18 µM (active); in [10], 1.05 µM (active); in [4] it was 2.09 µM (active). Also, the Potency in test [8] is 1.05 µM (active).
